The list is not random: actives were taken first. Their share in the collection is about 2.4%.
TMEM16A inh: inhibitors of mouse TMEM16A calcium-activated chloride channel. Q8BHY3. HEK293 TMEM16A/YFP iodide influx fluorescence, ionomycin. normalized B-score (activity score, 25-100; higher = stronger inhibition) at 10 µM. actives 1.2% (n = 310,000). AID 588511;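 active = ratio plate-corrected score three or more library SD toward inhibition, starting fluorescence score within five deviations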;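 also: score derived from kinetic fluorescence span divided by baseline fluorescence per well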
Target sequence (Q8BHY3 whole entry, looked up): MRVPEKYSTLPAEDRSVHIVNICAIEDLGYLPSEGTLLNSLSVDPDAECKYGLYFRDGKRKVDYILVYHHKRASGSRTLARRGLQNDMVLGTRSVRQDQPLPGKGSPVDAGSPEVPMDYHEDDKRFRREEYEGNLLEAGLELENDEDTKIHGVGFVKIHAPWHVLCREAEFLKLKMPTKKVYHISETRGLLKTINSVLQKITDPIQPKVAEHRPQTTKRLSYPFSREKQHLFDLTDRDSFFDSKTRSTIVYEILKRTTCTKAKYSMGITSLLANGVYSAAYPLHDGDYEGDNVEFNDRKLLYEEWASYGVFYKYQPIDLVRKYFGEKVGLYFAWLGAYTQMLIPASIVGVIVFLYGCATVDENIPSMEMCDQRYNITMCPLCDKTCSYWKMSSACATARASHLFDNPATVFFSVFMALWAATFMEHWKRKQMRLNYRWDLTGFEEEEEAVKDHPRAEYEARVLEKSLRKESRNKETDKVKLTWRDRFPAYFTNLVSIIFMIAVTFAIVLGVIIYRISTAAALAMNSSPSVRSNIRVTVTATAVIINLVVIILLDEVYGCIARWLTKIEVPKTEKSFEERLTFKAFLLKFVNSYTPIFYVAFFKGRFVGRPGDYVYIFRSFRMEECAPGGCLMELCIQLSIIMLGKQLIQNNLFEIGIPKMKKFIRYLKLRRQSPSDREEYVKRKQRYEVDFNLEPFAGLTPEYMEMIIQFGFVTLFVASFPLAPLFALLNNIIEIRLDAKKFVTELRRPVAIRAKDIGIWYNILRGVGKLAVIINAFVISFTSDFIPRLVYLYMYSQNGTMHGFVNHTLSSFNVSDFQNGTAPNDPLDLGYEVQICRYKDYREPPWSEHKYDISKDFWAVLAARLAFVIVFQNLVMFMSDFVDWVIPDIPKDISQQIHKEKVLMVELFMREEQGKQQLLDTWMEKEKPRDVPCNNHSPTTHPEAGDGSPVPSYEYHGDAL
CRFR2-BP ag: agonists of human CRF-binding protein/CRF-R2 receptor complex; actives 0.46% (n = 350,000); AID 588473; HEK293 CRF-R2/CRF-BP, calcium dye fluorescence (FLIPR); percent of saturating CRF peptide response; activation, % at 13.2 µM;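 active = activation of at least 50%, plus an integration ratio under a set limit after plate pattern correction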
RTF Ca sens inh: cardiac RTF calcium desensitization; IANBD-labeled cardiac RTF, Ca2+ fluorescence; actives 0.12% (n = 340,000); P19429+P45379; inhibition, % at 7.15 µM; AID 493244;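 active = inhibition above the mean inhibition of all tested compounds plus 3 SD, cut at about 17% in these data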;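 also: assay run at fixed EC70 calcium of 1.6 mM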
TMEM16A act: activators or potentiators of mouse TMEM16A chloride channel | Q8BHY3 | B-score at 10 µM | actives 0.3% (n = 340,000) | HEK293 TMEM16A/YFP-H148Q/I152L, iodide quench fluorescence; active compounds read low;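 active = fluorescence-ratio B-score plate-corrected deviation score at least 3 library SD below zero, with starting fluorescence score within 5 deviations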;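 also: channel opened by trigger with iodide after compound preincubation; score built on the fluorescence ratio of max minus min over baseline; more negative score means more quench and so TMEM16A activation or potentiation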
CRFR2-BP antag: antagonists of CRF-binding protein/CRF-R2 receptor complex; HEK293 CRF-R2/CRF-BP, CRF-induced calcium fluorescence; inhibition, % at 11.8 µM; actives 0.59% (n = 350,000); AID 588475;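 active = inhibition of the ligand-induced calcium signal above about 50% at the single tested concentration, limit read from the data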
cardiac RTF act: cardiac RTF calcium sensitization. actives 0.24% (n = 340,000). IANBD-labeled TnC RTF fluorescence at EC20 calcium; 0% EC20 calcium, 100% full calcium. activation, % at 7.2 µM. P19429+P45379;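 active = activation above the mean over all tested compounds plus 3 SD, cut at about 30% in these data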;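 also: rise in fluorescence read as greater calcium sensitivity of cardiac thin filaments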
Large screens that a line does not name were inactive; ! = repeats disagree.

CC(=O)Nc1sc2c(c1CN1CCN(c3ccccn3)CC1)CCCC2	none
CCn1nc(C(=O)N2CCN(Cc3nc4ccccc4s3)CC2)c2ccccc2c1=O	none (no result: TMEM16A inh)
Cc1ccc(OCc2cc(C(=O)N3CCCC(O)C3)no2)cn1 (stereo not drawn)	none
Cn1cc(-c2ccccc2C(N)=O)c(=O)c2cc(Cl)ccc21	none
NNC(=O)c1ccc(CSc2nc3ccccc3s2)cc1	none
Cc1cc(C)c(S(=O)(=O)NCC2CCC(C(=O)NCc3ccccn3)CC2)c(C)c1 (stereo not drawn)	none
CCC(C(=O)NCCCN1CCCC1=O)n1c2ccccc2c2nc(=O)cc(C)n21 (stereo not drawn)	none
C=CCOc1c2ccc(C(=O)NCCc3ccc(C)cc3)cc2nn1C	none
COc1ccc(-c2nn(-c3ccccc3)cc2/C=C2/SC(=S)N(CCC(=O)O)C2=O)cc1	none
CCc1ccc2oc(-c3ccc(OC)cc3)cc(=Nc3c(C)n(C)n(-c4ccccc4)c3=O)c2c1	TMEM16A inh 100
Cc1ccc(S(=O)(=O)N(C)CC(=O)NCCCc2ccccc2)cc1	CRFR2-BP ag 61
Cc1ccc(NC(=O)CN2C(=O)S/C(=C/c3ccncc3)C2=O)cc1	none
Cc1ccc(C(=O)Nc2ccc(Cc3ccncc3)cc2)cc1[N+](=O)[O-]	TMEM16A inh 100
Cc1ccc(C(=O)N(Cc2ccco2)c2c(N)n(Cc3ccccc3)c(=O)[nH]c2=O)cc1	none (no result: TMEM16A inh, RTF Ca sens inh, TMEM16A act, cardiac RTF act)
O=C1CC(Nc2cc(=O)[nH]c(=O)[nH]2)C(=O)N1c1ccccc1Cl (stereo not drawn)	CRFR2-BP antag 82
O=C(COc1ccc2ccccc2c1)N1CCN(C(=O)c2ccc([N+](=O)[O-])cc2)CC1	CRFR2-BP antag 72
O=c1c2cc(Cl)ccc2nc(-c2ccc(Cl)c(Cl)c2)n1O	TMEM16A inh 100, CRFR2-BP ag 134.9
NC(=S)N/N=C/c1ccccc1	none
CN(Cc1ccccc1)C(=O)CSc1nc2c(c(C(F)(F)F)n1)CCc1ccccc1-2	TMEM16A inh 25
O=C(O)C1CCCC[C@H]1C(=O)Nc1ncc([N+](=O)[O-])s1 (stereo partly drawn)	none
O=[N+]([O-])c1cc(S(=O)(=O)N2CCCCCC2)ccc1F	TMEM16A act -6.6
O=C(NCCc1ccc(Cl)cc1Cl)c1cccnc1	none
O=C(CCc1nnc(CCC2CCCCC2)o1)NCCc1cccnc1	none
Cc1cc(NC(=O)CN(C)CC(=O)Nc2ccc(Cl)cc2)no1	none (no result: TMEM16A inh)
Cc1ccccc1CCNC(=O)CCn1nc(C)c2c(C)n(-c3ccccc3)nc2c1=O	none
O=C1CC(C(=O)O)S/C(=N\N=C\c2ccc(Br)cc2)N1 (stereo not drawn)	none
O=S(=O)(Nc1nc2ccccc2nc1Nc1ccc2c(c1)OCCO2)c1cccs1	TMEM16A inh 25
N#CC1=C(SCC(=O)Nc2cccc3cccnc23)NC(=O)C(C#N)C12CCCCC2 (stereo not drawn)	TMEM16A inh 100
O=C1/C(=C/c2ccccc2)CCCc2ccccc21	none
Cc1cc(C)n(-c2ccc(C(=O)Oc3ccc4c(c3)OCO4)cc2)n1	CRFR2-BP antag 72.8
Cn1c(CSCc2ccc(Cl)cc2)nnc1SCC(=O)Nc1nc2ccccc2s1	none
NC(=O)NC(=O)COC(=O)c1cccc(NS(=O)(=O)/C=C/c2ccccc2)c1	cardiac RTF act 38.1
Cc1ccc(CN(C)C(=O)CCc2c[nH]c3ccccc23)o1	CRFR2-BP antag 57
CCOc1ccc(NC(=S)N2CCC(C(O)(c3ccccc3)c3ccccc3)CC2)cc1	CRFR2-BP antag 56
COc1ccccc1NS(=O)(=O)c1cc(NC(=O)c2sccc2C)ccc1N1CCOCC1	none
O=C(Nc1cc2c3c(c1)CC(=O)N3CCC2)c1ccccc1Br	none
CCCCOC(=O)Nc1ccccc1C(=O)OC	TMEM16A act -13
COc1cc(OC)cc(N(C(=O)CNC(=O)c2cccs2)C(C(=O)NCC2CCCO2)c2ccc(OC)c(OC)c2)c1 (stereo not drawn)	CRFR2-BP ag 53.4
COCCNC(=O)COc1ccc(Br)cc1Cl	TMEM16A inh 100
CC(C)CC(c1nnnn1Cc1cccs1)N1CCN(c2nc3ccccc3s2)CC1 (stereo not drawn)	TMEM16A act -8.3
COc1ccccc1NC(=O)CN1C(=O)CCS(=O)(=O)c2ccccc21	CRFR2-BP antag 84.5
O=C1N=C(N2CCN(c3cccc4ccccc34)CC2)S/C1=C/c1cccs1	none
COc1cccc(OC)c1C(=O)Nc1cccc(-c2ccc3nncn3n2)c1	none
O=c1c([N+](=O)[O-])c(NC2CCCCC2)c2ccccc2n1-c1ccccc1	CRFR2-BP antag 57
O=c1c2cc(Br)ccc2nc(-c2ccc([N+](=O)[O-])cc2)n1O	CRFR2-BP ag 100.6
O=C(O)c1ccc(-n2c(-c3cc(-c4ccco4)[nH]n3)n[nH]c2=S)cc1	none
CCOc1ccc(/C=C(\C#N)C(=O)NC2CC2)c(OCC)c1	CRFR2-BP antag 80
O=C(NCc1ccccc1)c1cccc(COc2cccc(Cl)c2)c1	none
COc1ccc(C(=O)C2CCCN(C(=O)c3ccc4cc[nH]c4c3)C2)c(C)c1 (stereo not drawn)	TMEM16A act -13
COc1ccc(O)c(/C=C2/SC(=S)N(Cc3ccccc3)C2=O)c1	CRFR2-BP ag 74, cardiac RTF act 81
Nc1ccccc1SC1CC(=O)N(c2ccc3c(c2)OCO3)C1=O (stereo not drawn)	CRFR2-BP antag 84 (no result: RTF Ca sens inh, cardiac RTF act)
COc1ccc(-c2csc(NC(C)c3nc4cc(Cl)c(Cl)cc4n3CCCO)n2)cc1 (stereo not drawn)	none
COc1ccc(OCC(O)CNCCOc2ccccc2OC)c(C(C)(C)C)c1 (stereo not drawn)	none
Cc1ccn2cc(CSc3ccccc3N)nc2c1	CRFR2-BP antag 61
O=C(c1cccnc1)N1CCN(Cc2cccc(Br)c2)CC1	TMEM16A act -5.8
COc1ccc(C2SCC(=O)N2c2ccc(OC)cc2)cc1 (stereo not drawn)	none
CC(=O)N[C@H]1C[C@@H]1c1ccccc1	CRFR2-BP antag 61
COc1ccc(C)cc1N(CC(=O)N1CCCCCC1)S(=O)(=O)c1ccccc1	none
Cc1cc(S(=O)(=O)Nc2ccc3c(c2)n(C)c(=O)n3C)ccc1F	TMEM16A inh 100
Cc1cc(C)nc(NC(=O)C(C)C)n1	none
CC(C)CN(CC(C)C)C(=S)NC1CCCCC1	CRFR2-BP antag 55
CCOC(=O)c1[nH]c2ccccc2c1NC(=O)Nc1ccc(OC)cc1	CRFR2-BP antag 85

High-throughput results (PubChem)
